High-throughput results as filed in PubChem BioAssay.
DRD3 agonist: agonists of human D3 dopamine receptor; D3R DiscoveRx beta-arrestin cells, luminescence, 90 min; 410,000 tested, 0.58% active; max activation, %; P35462; in the data active = max activation above about 30%; also: 0% is about no effect
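Agonist mode: compounds and dopamine controls were applied to plated cells for 90 min at 37 degrees C after an overnight attachment at 1500 cells/well. Luminescent read-out followed 30 - 60 minutes at room temperature with DiscoveRx detection reagent.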
D1 agonist: activates the human D1 dopamine receptor; HEK293 T-REx D1 cells, calcium flux, agonist mode; activation, % at 2 µM; 360,000 tested, 1% active; AID 504660; in the data active = activation above about 30%; also: 0% is about no effect
Target sequence (P21728 whole entry, looked up): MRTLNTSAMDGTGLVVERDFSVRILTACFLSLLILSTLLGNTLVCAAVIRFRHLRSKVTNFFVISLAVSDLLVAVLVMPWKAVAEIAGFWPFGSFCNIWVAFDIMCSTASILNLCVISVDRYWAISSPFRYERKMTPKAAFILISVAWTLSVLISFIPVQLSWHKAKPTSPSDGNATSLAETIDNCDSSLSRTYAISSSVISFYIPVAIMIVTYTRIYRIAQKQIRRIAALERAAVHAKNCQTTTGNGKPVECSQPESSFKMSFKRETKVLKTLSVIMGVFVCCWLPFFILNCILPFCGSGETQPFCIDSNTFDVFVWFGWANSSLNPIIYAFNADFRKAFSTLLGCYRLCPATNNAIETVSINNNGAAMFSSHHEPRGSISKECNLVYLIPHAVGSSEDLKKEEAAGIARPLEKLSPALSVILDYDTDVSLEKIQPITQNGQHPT
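Inducible HEK293 T-REx D1 cells, force-coupled to calcium signalling, were plated at 4000 cells/well with tetracycline and held overnight at 30 C. After no-wash calcium dye loading, compound-evoked calcium rise over 180 s flagged agonists.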
D1 antagonist: human D1 dopamine receptor antagonism. P21728. HEK293 TREx D1 cells, calcium flux, dopamine EC80; hits give low values. activity change, negative = inhibition, % at 10 µM. 360,000 tested, 3.2% active; in the data active = activity change below about -30%; also: % is scaled to controls: 0 for no effect and ±100 for the full control effect
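Compound effects on dopamine-evoked calcium signalling were measured in tetracycline-induced HEK293 Trex D1 cells. Dopamine at EC80 followed a 180 s compound pre-read, and fluorescence was tracked kinetically for 180 s more.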
DRD3 antagonist: antagonists of human D3 dopamine receptor; P35462; D3R cells, DiscoveRx beta-arrestin luminescence, antagonist mode; hits give low values; max response, negative = inhibition, %; 360,000 tested, 2.5% active; in the data active = max response below about -50%; inconclusive = no clear call, values can overlap the other calls; also: % is scaled to controls: 0 for no effect and ±100 for the full control effect
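Cells plated overnight at 1500 cells/well, then exposed to library compounds with dopamine controls for 90 minutes at 37 degrees C. DiscoveRx reagent added for 30–60 minutes at room temperature; luminescence read, quantitative HTS format.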
D1 potentiator: human D1 dopamine receptor positive modulation. P21728. potentiation, % at 10 µM. 360,000 tested, 0.036% active. HEK293 TREx D1 cells, calcium flux, dopamine EC20 potentiation; in the data active = potentiation above about 30%; also: 0% is about no effect
Numbers without * were called inactive; ? = inconclusive; nt = no result shown; ! = repeats disagree. Compounds with a hit are over-represented: about 6% of the library has one in this group of screens.

SMILES	DRD3 agonist	D1 agonist	D1 antagonist	DRD3 antagonist	D1 potentiator
COc1ccc(CN2CCC(C(=O)Nc3ccc(Oc4ccccc4)nc3)CC2)cc1F	-2.8	30.8*	-24.5	13.8	-8.7
COc1cc(CN2CCN(S(=O)(=O)c3ccccc3)CC2)cc(OC)c1OC	7.4	1.5	1.1	19.1	-1.6
COc1ccc(C2Nc3ccc4ccccc4c3-c3c2c(=O)oc2ccccc32)cc1 (centres undefined)	nt	4.1	-3.0	nt	0.1
COC(=O)C1CCCN1C(=O)c1cccs1 (centres undefined)	-3.6	3.4	1.9	-75.9*	3.6
COc1ccc(CCNC(=O)C2CCN(c3ccc(N4CCOCC4)nn3)CC2)c(OC)c1	-1.9	-0.5	-32.8*	0.5	-3.7
CCCCN(C)CC(O)Cn1cc(/C=C/C(=O)c2ccc(OCC)cc2)c2ccccc21 (centres undefined)	-13.3	41.2*	-56.3*!	nt	-3.4
CC1CCN(S(=O)(=O)c2ccc(NC(=O)CN3CCCC3)cc2)CC1	3.8	36.2*	25.8	-8.9	3.0
CC(=O)N1CCN(c2ccc(Nc3ncnc4c3oc3ccccc34)cc2)CC1	16.4	6.5	-24.4	-63.9*	-5.7
O=C(CSc1nc2ccccc2c(=O)[nH]1)c1ccccc1	-3.0	4.5	33.6	-12.5	-6.5
COc1ccc(CN2CCc3c(c(=O)n4ncc(C(=O)N5CCN(c6ccccc6F)CC5)c4n3C)C2)cc1	-1.9	3.1	10.1	nt	-2.5
O=C(N/N=C/c1ccc(O)cc1)c1ccc(COc2cc(Cl)ccc2Cl)o1	7.7	43.4*	-7.7	?	-4.2
CCc1nnc(N2CCN(c3ncnc4c3oc3ccccc34)CC2)s1	0.4	6.5	-12.1	12.7	-2.9
CC1C(=O)CC(c2ccccc2)N(C)C1c1ccccc1 (centres undefined)	-23.3	1.7	-15.3	-79.0*	nt
Cc1ccc(Oc2ccc(Oc3ccc(C)cc3)nn2)cc1	4.9	44.0*	0.9	6.3	1.1
CC(C)NC(=O)C(=O)NCCC1CCCCN1S(=O)(=O)c1cccs1 (centres undefined)	0.9	1.4	-31.5*	-2.2	-6.0
CCCOc1ccc(C2c3c(-c4ccccc4O)n[nH]c3C(=O)N2CCc2ccccc2)cc1OCC (centres undefined)	6.8	6.4	-0.1	nt	2.5
CC(C)OC(=O)c1cc(C(=O)OC(C)C)cc([N+](=O)[O-])c1	10.5	nt	nt	nt	nt
Cc1cc(NC(=O)CSc2nc(-c3ccc(Cl)cc3)cs2)no1	0.1	2.4	-45.9*	4.0	-2.6
O=C(NCc1nc2ccccc2[nH]1)c1cccc(Cl)c1	-20.4	-0.2	-24.2	nt	-3.6
O=C(Cn1ncc2c3ccccc3n(Cc3cccc(Cl)c3)c2c1=O)N1CCCCCC1	8.2	14.2	2.1	nt	2.3
CCOC(=O)N1CCC(NS(=O)(=O)c2ccccc2)CC1	2.6	6.9	6.7	9.0	-3.2
CC(NC(=O)Nc1cc(Cl)ccc1Cl)c1c(-n2cccc2)sc2c1CCCC2 (centres undefined)	4.2	-0.1	8.9	nt	-1.2
COc1ccc(-c2nc3ccccc3o2)cc1NC(=O)c1ccc(N2CCC(C)CC2)c([N+](=O)[O-])c1	5.4	0.4	-2.8	nt	-2.1
CC(C)(C)c1ccc(C(=O)Nc2onc3c2CCCC3)cc1	-10.2	-1.5	-6.1	nt	-0.9
COc1ccc(S(=O)(=O)Nc2cc3c(cc2NCc2ccccc2)n(C)c(=O)n3C)cc1	3.1	6.0	-2.0	nt	-1.8
SMILES	DRD3 agonist	D1 agonist	D1 antagonist	DRD3 antagonist	D1 potentiator
Cc1nc2ccc(S(=O)(=O)N(CC(=O)Nc3cccc(Cl)c3)Cc3ccccc3)cc2s1	-0.6	6.7	-15.9	nt	-5.3
COc1ccc(C=O)cc1Cn1cnc2c(cnn2C)c1=O	2.1	1.2	-36.4*	8.3	1.2
CCc1ccc(N2CC(C(=O)N/N=C/c3ccccc3OC)CC2=O)cc1 (centres undefined)	-35.8	0.5	-9.5	-2.9	-1.8
COc1cccc(C(NC(C)=O)c2nc(-c3cccc4cccnc34)cs2)c1 (centres undefined)	56.7*	nt	nt	-13.9	nt
Cc1cccnc1C(NC(=O)C1CCN(Cc2ccc3ccccc3n2)CC1)c1ccc(Cl)cc1 (centres undefined)	-12.3	nt	nt	-68.4*	nt
CCOC(=O)Cn1c(=O)c2c(nc(N3CCOCC3)n2Cc2ccccc2)n(C)c1=O	0.6	-0.5	2.4	nt	1.2
CC(=O)Nc1ccc(S(=O)(=O)Oc2ccc(C(=S)N3CCCCC3)cc2)cc1	-12.6	25.9	-32.6*	-20.9	-9.3
CN(C)c1ccc(-c2nc(-c3ccccn3)no2)cc1[N+](=O)[O-]	3.0	9.5	-38.6*	nt	-2.5
O=C(Nc1ccc(F)cc1)C(Sc1nc2ccccc2[nH]1)c1ccccc1 (centres undefined)	-7.3	10.7	-41.9*	0.3	-4.5
CC(C)(C)c1ccc(S(=O)(=O)NC(Cc2ccccc2)C(=O)O)cc1 (centres undefined)	-18.9	3.5	-32.5*	24.2	0.0
COc1ccc(-c2cc3ccccc3n2CC(O)CN2CCC(C)CC2)cc1 (centres undefined)	-14.4	13.6	-12.2	-110.8*	-4.5
COC(=O)C1=C(C)NC(C)=C(C(=O)OC)C1c1ccccc1[N+](=O)[O-]	-82.8	13.7	-13.3	-105.3*	2.0
O=Cc1cn(CC(O)Cn2cc(C=O)c3ccccc32)c2ccccc12	-1.0	4.1	-15.2	15.6	-6.7
Cc1nn(-c2ccccc2)c2c1N(CCCC(=O)NCc1ccc(Cl)cc1)C(=O)CS2	-8.0	0.7	-47.6*	nt	-4.2
CC(C)CNC(=O)COC(=O)c1c2c(nc3ccccc13)/C(=C/c1cccs1)CC2	-6.1	6.1	19.8	6.8	0.4
O=C(NCc1ccccc1Cl)c1cc(-c2ccccc2)n[nH]1	-5.6	1.1	-5.6	nt	-2.7
COc1cccc(CNC(=O)c2ccc(CS(=O)(=O)Cc3ccccc3C)o2)c1	4.6	8.5	15.4	12.4	-3.0
O=C(Nc1cccc(F)c1)c1sc(Cl)nc1-c1ccccc1	0.6	3.9	-36.4*	3.4	-0.2
Cc1ccc(Cc2nc3ccccc3nc2SCC(=O)N2CCCCC2)cc1	-22.3	5.2	9.1	nt	-2.1
FC(F)(F)COc1cc(-c2nnc(SCc3ccccc3)n2Cc2ccco2)cc(OCC(F)(F)F)n1	-2.6	32.0*	-0.7	-10.7	-3.5
CCOc1ccc(N(C)c2ccc(/C=C3/SC(=S)NC3=O)cc2)cc1	-7.1	133.4*	-11.6	0.0	-5.2
Cc1cc(C)n(C2CC(=O)N(c3cc(Cl)cc(Cl)c3)C2=O)n1 (centres undefined)	2.3	0.0	-2.1	22.4	-2.7
COc1cc(/C=C/C(=O)OCC(=O)NCCc2ccc(F)cc2)ccc1OC(F)F	-29.5	nt	nt	?	nt
CCn1c(C(=O)N2CCCC(C(=O)NCCCOC)C2)cc2sccc21 (centres undefined)	-11.3	-0.5	23.0	nt	-1.1
